Records with an inconclusive call do not appear. Calls come from the whole dose curve; as a rule, active = well fitted curve in either direction with a large enough effect (not every such curve was filed as active); inconclusive = small, poorly fitted or top-dose-only effect, or another doubt; inactive = flat fitted curve, though single readings scatter.
Assay: AP1 Signaling Pathway (AID 357)
Conditions: ME-180 (cervical carcinoma) AP-1-bla reporter, EGF-induced, beta-lactamase ratio, 5 h; at 7.69 µM (top of the series) unless noted
In short: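 AP-1-bla ME-180 cells with beta-lactamase reporter under AP-1 response element, stimulated with EC50 EGF; compounds titrated, 5 hours at 37 degrees Celsius. CCF4 read at 460/530 nm ratio; positive and negative modulators judged by AC50.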
% is set by controls: 0 for no effect and ±100 for the full control effect.

Activity change, negative = inhibition, inactive:
O=C(c1csnn1)N1CCC2(CCN(Cc3ccccc3)CC2)CC1 13.9%, Cc1cnc(CNc2nc(-c3ccc(N(C)C)cc3)nc3ccccc23)cn1 -17%, Cn1cc(C(F)(F)F)nc1-c1ccc(OC[C@@H](O)CNCCOc2ccc(O)c(C(N)=O)c2)cc1 -8.84% [at 38 µM], CN(C)c1ccc(-c2nc(N(C)C)c3ccccc3n2)cc1 3.53%, O=C(c1ccncc1)N1CCC2(CC1)CCN(c1ccncc1)CC2 -16.4%, CC(=O)NCCNc1ncncc1-c1ccccc1C(F)(F)F 1.26%, O=C(c1ccco1)N1CCC[C@@]2(CCN(c3ccccn3)C2)C1 4.46%, O=C(Nc1cccc(F)c1)N1CC2(CCN(C(=O)c3cnccn3)CC2)C1 -4.36%, O=C(c1ccncc1)N1CCC2(CCN(Cc3nccs3)CC2)CC1 6.32%, Cc1noc(C)c1C(=O)N1CCC2(CC1)CN(c1ccccn1)C2 23.5%, Cc1cnc(CNc2cc(-c3ccoc3)ncn2)cn1 -2.94%, O=C(c1ccco1)N1CCC[C@@]2(CCN(C(c3ccccc3)c3ccccc3)C2)C1 -9.33%, COc1ccc(C(=O)N2CCC[C@@]3(CCN(C(=O)NC(C)C)C3)C2)cc1 -14%, O=C(c1cc(C(F)(F)F)cc(C(F)(F)F)c1)N1CCC2(CC1)CN(c1ccncc1)C2 13%, Cc1cccc(CNc2ncnc3ccc(-c4c(C)noc4C)cc23)c1 14.8%, Cn1cccc1C(=O)N1CCC2(CCCN(c3ccncc3)C2)CC1 11.9%, COc1ccc(NC(=O)N2CC3(CCN(C(=O)c4csnn4)CC3)C2)cc1 20.6%, COc1ccc2[nH]cc(CCNc3ccnc(-c4cccc(NS(C)(=O)=O)c4)n3)c2c1 -8.22%, O=C(c1ccncc1)N1CCC[C@@]2(CCN(Cc3ccncc3)C2)C1 14.5%, COc1ccc(CNc2cc(-c3ccccc3CN(C)C)ncn2)c(OC)c1 -0.546%, O=C(c1ccncc1)N1CCC2(CC1)CCN(c1ccc(-c3ccccc3)cc1)CC2 -18.3%, COc1ccc(CNc2nc(-c3ccoc3)nc3ccccc23)c(OC)c1 -10.8%
